Measurements from publication PMC5540273 (PLoS ONE, 2017).

Key:
Settings in all cases: concentration: 1 μM,replicates: in singlicate; n = 1
[1] = test system: STK36
[2] = test system: STK39
[3] = test system: SYK
[4] = test system: SgK110
[5] = test system: T1, TAK1
T1 construct: gene MAP3K7

[6] = test system: TAOK1
[7] = test system: TAOK2
[8] = test system: TAOK3
[9] = test system: TBK1
[10] = test system: TEC
[11] = test system: TESK1
[12] = test system: TGFBR1
[13] = test system: TGFBR2
[14] = test system: TIE1
[15] = test system: T2, TIE2
T2 construct: gene TEK

[16] = test system: TLK1
[17] = test system: TLK2
[18] = test system: TNIK
[19] = test system: TNK1
[20] = test system: TNK2
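Also: KINOMEscan kinase panel screen.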

| SMILES | %Inh [1] [%] | %Inh [2] [%] | %Inh [3] [%] | %Inh [4] [%] | %Inh [5] [%] | %Inh [6] [%] | %Inh [7] [%] | %Inh [8] [%] | %Inh [9] [%] | %Inh [10] [%] | %Inh [11] [%] | %Inh [12] [%] | %Inh [13] [%] | %Inh [14] [%] | %Inh [15] [%] | %Inh [16] [%] | %Inh [17] [%] | %Inh [18] [%] | %Inh [19] [%] | %Inh [20] [%] |
| --- | --- | --- | --- | --- | --- | --- | --- | --- | --- | --- | --- | --- | --- | --- | --- | --- | --- | --- | --- | --- |
| Cl.Nc1n[nH]c2cc(-c3ccccn3)ccc12 [GSK2189892] | 0 | 0 | 7 | 0 | 2 | 0 | 0 | 0 | 6 | 0 | 22 | 0 | 0 | 0 | 0 | 0 | 0 | 5 | 0 | 15 |
| O=C(Nc1n[nH]c2cc(-c3ccco3)ccc12)C1CC1 [SB-737447] | 0 | 5 | 19 | 0 | 11 | 65 | 5 | 12 | 25 | 2 | 0 | 6 | 0 | 17 | 3 | 20 | 0 | 65 | 0 | 0 |
| C[C@@H](Oc1cc(-n2cnc3ccc(-c4ccncc4)cc32)sc1C(N)=O)c1ccccc1Cl [GSK483724] | 0 | 7 | 12 | 0 | 39 | 0 | 0 | 0 | 17 | 11 | 37 | 0 | 0 | 41 | 0 | 0 | 0 | 9 | 0 | 25 |
| Cc1ccc2c(-c3ccnc(Nc4ccc(C(F)(F)F)cc4)n3)cnn2n1 [GW819776] | 9 | 6 | 42 | 20 | 2 | 1 | 23 | 0 | 48 | 9 | 0 | 21 | 60 | 0 | 6 | 18 | 17 | 9 | 13 | 0 |
| c1ccc(Oc2ccc(Nc3ccnc4ccc(-c5ccccn5)cc34)cc2)cc1 [GW407034] | 0 | 15 | 1 | 27 | 0 | 0 | 24 | 0 | 18 | 78 | 29 | 10 | 0 | 2 | 2 | 0 | 0 | 0 | 28 | 23 |
| CC(=O)Nc1nc2cnc(Nc3cc(NC(=O)c4cccc(CC(C)(C)C#N)c4)ccc3C)nc2s1 | 8 | 22 | 0 | 0 | 41 | 0 | 0 | 0 | 12 | 7 | 0 | 9 | 0 | 20 | 2 | 0 | 0 | 0 | 7 | 0 |
| N#Cc1cccc(C(=O)NC2CCN(c3ccnc(Nc4ccc(F)cc4)n3)C2)c1 (centres unmarked) [GSK1379708] | 0 | 0 | 27 | 5 | 0 | 0 | 0 | 0 | 0 | 0 | 13 | 4 | 0 | 3 | 0 | 0 | 0 | 0 | 0 | 4 |
| Cc1ccn2nc(-c3ccc(F)cc3)c(-c3ccncc3)c2c1.Cl [GW457859] | 24 | 4 | 18 | 0 | 64 | 0 | 0 | 0 | 14 | 0 | 34 | 12 | 0 | 0 | 0 | 6 | 0 | 58 | 0 | 0 |
| OCCn1cc(-c2cnc3nnn(Cc4ccc5ncccc5c4)c3n2)cn1 | 0 | 0 | 0 | 0 | 12 | 0 | 0 | 0 | 0 | 0 | 0 | 0 | 0 | 0 | 0 | 0 | 0 | 0 | 19 | 0 |
| NC(=O)c1ccc(-c2cc3ncnc(SCC(=O)O)c3s2)cc1 | 0 | 0 | 0 | 0 | 0 | 0 | 0 | 0 | 8 | 0 | 6 | 0 | 40 | 0 | 13 | 5 | 0 | 33 | 0 | 0 |
| Cn1ccc2ncnc(Oc3ccc(NC(=O)Nc4cccc(C(F)(F)F)c4)c(F)c3)c21 | 0 | 3 | 43 | 0 | 31 | 0 | 38 | 0 | 51 | 5 | 11 | 0 | 19 | 96.7 | 92.8 | 0 | 2 | 0 | 17 | 0 |
| CC(=O)Nc1ccc(-c2cc3ncnc(SCC(=O)O)c3s2)cc1 | 1 | 0 | 1 | 0 | 17 | 0 | 0 | 0 | 15 | 0 | 6 | 7 | 46 | 17 | 6 | 20 | 8 | 16 | 0 | 0 |
| CS(=O)(=O)c1cccc(CNc2nc(Nc3ccc4c(c3)[C@@H]3C[C@@H]4CNC3=O)ncc2C(F)(F)F)c1 | 10 | 9 | 93.8 | 0 | 92.2 | 51 | 24 | 36 | 98.6 | 0 | 0 | 0 | 0 | 83 | 68 | 18 | 0 | 88 | 97.2 | 56 |
| O=C(NOCC1CC1)c1cc(Br)c(F)c(F)c1Nc1ccc(I)cc1Cl | 0 | 0 | 13 | 0 | 0 | 0 | 27 | 0 | 5 | 0 | 0 | 0 | 0 | 0 | 16 | 47 | 0 | 12 | 0 | 0 |
| CC(C)c1nc(-c2cccc(NS(=O)(=O)c3ccccc3)c2)c(-c2ccnc(Nc3ccc4c(c3)CN(C)CC4)n2)s1 [GSK1649598] | 100 | 85 | 0 | 0 | 51 | 97.2 | 98.5 | 97.8 | 40 | 94.2 | 97.5 | 94.1 | 94.8 | 91.5 | 99 | 41 | 33 | 93.7 | 100 | 96.2 |
| CC(=O)c1c(-c2ccncc2)[nH]c(-c2ccncc2)c1C [GW493036] | 10 | 20 | 24 | 0 | 19 | 63 | 0 | 0 | 0 | 0 | 25 | 23 | 25 | 0 | 1 | 0 | 0 | 0 | 0 | 19 |
| CC(C(=O)NC1CCN(c2ccnc(Nc3ccc(F)cc3)n2)C1)c1ccc(Cl)cc1 (centres unmarked) [GSK1379713] | 0 | 0 | 30 | 13 | 0 | 0 | 0 | 0 | 0 | 0 | 26 | 0 | 0 | 12 | 0 | 0 | 0 | 0 | 0 | 0 |
| COc1cc2nccc(Nc3ccc(Oc4ccccc4)cc3)c2cc1OC.Cl [GI261656] | 0 | 1 | 0 | 0 | 0 | 0 | 0 | 0 | 13 | 92.8 | 5 | 2 | 0 | 0 | 0 | 0 | 0 | 0 | 92.8 | 47 |
| Cn1ccc2ncnc(Oc3ccc(NC(=O)Nc4cnn(C(C)(C)C)c4)c(Cl)c3)c21 | 7 | 0 | 0 | 38 | 85 | 0 | 15 | 0 | 10 | 0 | 0 | 13 | 5 | 78 | 73 | 17 | 0 | 72 | 0 | 0 |
